A short description of assay [1]: NCI Yeast Anticancer Drug Screen. Data for the rad50 strain (AID 155).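 Note: 0% = growth of vehicle-only cultures of the same strain.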 The settings on record: S. cerevisiae rad50 strain growth inhibition, hits give high values; at 50.0 µM unless noted. The procedure, abridged:
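Cells are treated with compound, grown, and their growth is then scored against vehicle-only cultures of the same repair-deficient yeast strain.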

Assay [2] in a line: NCI Yeast Anticancer Drug Screen. Data for the mec2-1 strain (AID 157). The settings on record: S. cerevisiae mec2-1 strain, hits give high values; at 50.0 µM unless noted. In short, it runs like this:
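mec2-1 yeast strain, carrying an alteration in DNA damage repair or cell cycle control, was exposed to compounds; growth inhibition was measured relative to vehicle-treated controls.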

Assay [3] in a line: NCI Yeast Anticancer Drug Screen. Data for the sgs1 mgt1 strain (AID 161).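 Note: 0% = growth of cultures given vehicle only.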 Particulars: S. cerevisiae sgs1 mgt1 strain, hits give high values; at 50.0 µM unless noted. In short, it runs like this:
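This yeast growth screen uses a strain with defined DNA-repair lesions; compound-treated growth is compared with vehicle-treated growth.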

Assay [4] in a line: NCI Yeast Anticancer Drug Screen. Data for the cln2 rad14 strain (AID 165).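 Note: 0% = growth equal to vehicle treated cultures.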 Particulars: S. cerevisiae cln2 rad14 strain, hits give high values; at 50.0 µM unless noted. In short, it runs like this: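 Yeast carrying cln2 and rad14 alterations (cell cycle control and DNA damage repair) were exposed to compounds. Growth inhibition was measured against vehicle-treated controls.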

Assay [5] is described as follows: NCI Yeast Anticancer Drug Screen. Data for the bub3 strain (AID 167). The settings on record: S. cerevisiae bub3 mutant strain, hits give high values; at 50.0 µM unless noted. The procedure, abridged: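 Part of a panel of yeast mutants defective in DNA damage repair or cell cycle regulation. Each strain is grown with compound, and inhibition is calculated relative to solvent-treated cultures.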

A short description of assay [6]: NCI Yeast Anticancer Drug Screen. Data for the mlh1 rad18 strain (AID 175). The settings on record: S. cerevisiae mlh1 rad18 strain growth inhibition, hits give high values; at 50.0 µM unless noted. In short, it runs like this:
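Growth inhibition of the yeast strain was measured after compound exposure and expressed relative to vehicle-treated controls. The strain carries defined defects in DNA damage repair.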

SMILES strings stand for the structures. About 79,000 compounds went through this panel and 15% of them were active in at least one assay; those are over-represented in the sample as a whole. A number with no mark means an inactive call. Active and inactive are the calls of the source. Cut-off read from the data, not from the text of the source: active = growth inhibition above about 70%; inactive = the rest. Where a SMILES comes first, the peptide text is derived from it. The star is where a group is joined. Cbz = O=C(OCc1ccccc1)*; NHNH2 = NN*

Consider 20 molecules from PubChem BioAssay (NCI).

In the case of `CCOc1cc2c(cc1C(C)c1ccc(OC)c(C)c1)OCO2` (stereo not given), the growth inhibition in assay [1] is 11.1%; in assay [2], 5.6%; in assay [3] it was -2.3%; in assay [4], 74% (active); in assay [5], 26.2%; in assay [6], 5.7%.
For the molecule `CN(C)C(=S)S(=O)(=O)c1ccccc1`, the growth inhibition in assay [1] is 51.5%; in assay [2] it was 75.8% (active); in assay [3], 81.2% (active); in assay [4], 25.2%; in assay [5], 85.6% (active); in assay [6], 91.2% (active).
For the molecule `CCOC(=O)CCC(NC(=O)OCc1ccccc1)C(=O)NC(CCC(=O)OCC)C(=O)NN` (stereo not given) (Cbz-Glu(OEt)-Glu(OEt)-NHNH2; configuration not given here), the growth inhibition in assay [1] was 2.65%; in assay [2], 7.75%; in assay [3], 2.5%; in assay [4] it was 11.8%; in assay [5] it was 23.2%; in assay [6], 27.3%.
As for `CCOC(=O)[C@H]1Nc2c(cccc2[N+](=O)[O-])C2c3ccccc3CC21` (stereo not given in full), the growth inhibition in assay [1] is 48.5%; in assay [2] it was 1.55%; in assay [3], 8.6%; in assay [4], 25.3%; in assay [5], 9.5%; in assay [6] it was 13.6%.
Turning to `CC1=NN(C(=O)Cc2ccccc2)C(=O)/C1=C\C=C\c1ccccc1`, the growth inhibition in assay [1] was 11.3%; in assay [2], -28.2%; in assay [3], -20.6%; in assay [4] it was -9.2%; in assay [5], -15.2%; in assay [6], -7.85%.
As to `COc1ccc2c(c1)[n+](=O)c(C(=O)C/C(=N/NC(=O)C[N+](C)(C)C)C(=O)Nc1cccc(C)c1C)c(C)n2O`, the growth inhibition in assay [1] was -23.6%; in assay [2] it was -2.25%; in assay [3], -41%; in assay [4] it was -5.5%; in assay [5] it was 22.9%; in assay [6] it was -13.9%.
Consider `COC(=O)c1cc(C(=O)OC)c(CC(=O)C(=O)NC2C3CC4CC(C3)CC2C4)nc1CC(=O)C(=O)NC1C2CC3CC(C2)CC1C3` (stereo not given), for which the growth inhibition in assay [1] is 0.5%; in assay [2], 25.2%; in assay [3], -11.9%; in assay [4], 10.2%; in assay [5], 13.7%; in assay [6], 10.9%.
For the molecule `O=C(CC1(O)C(=O)Nc2ccc(Br)cc21)c1ccc2c(c1)OCO2` (stereo not given), the growth inhibition is 2.7% in assay [1]; 5.35% in assay [2]; 11.4% in assay [3]; -6.5% in assay [4]; 36.5% in assay [5]; -1.15% in assay [6].
Take `COc1ccc2oc(-c3cc4cc(OC)ccc4o3)cc2c1`: the growth inhibition was -10.7% in assay [1]; -5.7% in assay [2]; -12.8% in assay [3]; -17.9% in assay [4]; -61.2% in assay [5]; -0.55% in assay [6].
As to `Cc1cc(C)c(-c2c(C)cc(C)c(C(=O)c3ccc([N+](=O)[O-])cc3)c2C)c(C)c1C(=O)c1ccc([N+](=O)[O-])cc1`, the growth inhibition was 25.7% in assay [1]; 2.85% in assay [2]; 11.8% in assay [3]; 9.25% in assay [4]; 3.2% in assay [5]; 8.85% in assay [6].
`CCOC(=O)c1cc2c(-c3ccccc3)c(-c3ccccc3)c(-c3ccccc3)c(-c3ccccc3)n2n1`: the growth inhibition was 10.2% in assay [1]; 15.2% in assay [2]; 0.25% in assay [3]; 31.9% in assay [4]; -1.45% in assay [5]; -0.4% in assay [6].
With `CN(C)C(=O)NN1CCCCCC1`, the growth inhibition was 7.25% in assay [1]; 13.9% in assay [2]; -14.2% in assay [3]; -14.7% in assay [4]; 13.3% in assay [5]; -13.3% in assay [6].
For `CCCOC(=O)C1C(=O)CC(c2ccccc2)C1c1ccccc1` (stereo not given), the growth inhibition was 1.95% in assay [1]; -2.05% in assay [2]; 1.3% in assay [3]; -4.15% in assay [4]; 1.25% in assay [5]; -0.4% in assay [6].
Regarding `Cc1ccc(-c2c3ccccc3cc3ccccc23)c(C)c1`, the growth inhibition in assay [1] was 24.9%; in assay [2], -11.1%; in assay [3] it was -1.5%; in assay [4], -2.8%; in assay [5], 5.25%; in assay [6], 11.8%.
Take `CCCCCOC(=O)c1ccc(C(C)C)cc1`: the growth inhibition in assay [1] is 10.2%; in assay [2], -6.2%; in assay [3], 5.15%; in assay [4], 8.5%; in assay [5], 0.6%; in assay [6] it was 5.1%.
On to `COC(=O)c1ccccc1NC(=O)Cc1ccccc1`, for which the growth inhibition in assay [1] was -0.5%; in assay [2], -27.1%; in assay [3], 15.9%; in assay [4] it was -5.65%; in assay [5], 37.2%; in assay [6], -15.7%.
In the case of `Cc1nc2c(=O)[nH]c(=O)[nH]c2s1`, the growth inhibition was -12.6% in assay [1]; 5.05% in assay [2]; -4.2% in assay [3]; -12% in assay [4]; -7.5% in assay [5]; -8.6% in assay [6].
For `CCCCCCSC(=O)NC(C)=O`, the growth inhibition in assay [1] is -10.3%; in assay [2], -0.95%; in assay [3], 1.4%; in assay [4], -86%; in assay [5], -18.9%; in assay [6] it was 0%.
On to `NC1(CC(=O)O)CCN(Cc2ccccc2)CC1`, for which the growth inhibition was 4.05% in assay [1]; 13% in assay [2]; 3.9% in assay [3]; -7.05% in assay [4]; -1.15% in assay [5]; 2.4% in assay [6].
Regarding `CNc1c(F)c(C#N)c(F)c(F)c1C#N`, the growth inhibition in assay [1] was 9.35%; in assay [2] it was -6.95%; in assay [3], -16.6%; in assay [4], -8.95%; in assay [5], 0.55%; in assay [6] it was 1.75%.
